Screening data as filed in PubChem.
Rows were chosen to be rich in hits. Some 12% of all compounds tested hit in one or more screens of this group.
Pf growth 96h: inhibits malaria parasite growth, 96 h | 320,000 tested, 6.9% active | AID 504834 | Potency, µM (series often up to 28.7 µM), inactives show at the top dose activity change, negative = inhibition, actives largely listed as inhibitors | P. falciparum luciferase reporter growth, 96 h; further: on the % scale 0 is the no-effect control and ±100 the full control effect
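Two parasite generations (96 h, 37 C, 5% CO2) of compound exposure in infected erythrocytes (0.05% parasitemia, 2% hematocrit). Luciferase-reporter P. falciparum; decreased luminescence indicates inhibited growth, aimed at apicoplast-acting delayed death.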
AmpC inh no detg: blocks E. coli AmpC beta-lactamase in detergent-free assay; P00811; AmpC nitrocefin hydrolysis, absorbance 480 nm, 0.0001% Triton; Potency, µM (series often up to 57.1 µM), for the others: top-dose activity change, negative = inhibition, actives largely listed as inhibitors; 330,000 tested, 0.52% active; AID 485341;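 further: plate controls were no compound for no effect and no enzyme for full effect; nearly all actives have a fitted effect of over 20% in size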
Target sequence (P00811 whole entry, looked up): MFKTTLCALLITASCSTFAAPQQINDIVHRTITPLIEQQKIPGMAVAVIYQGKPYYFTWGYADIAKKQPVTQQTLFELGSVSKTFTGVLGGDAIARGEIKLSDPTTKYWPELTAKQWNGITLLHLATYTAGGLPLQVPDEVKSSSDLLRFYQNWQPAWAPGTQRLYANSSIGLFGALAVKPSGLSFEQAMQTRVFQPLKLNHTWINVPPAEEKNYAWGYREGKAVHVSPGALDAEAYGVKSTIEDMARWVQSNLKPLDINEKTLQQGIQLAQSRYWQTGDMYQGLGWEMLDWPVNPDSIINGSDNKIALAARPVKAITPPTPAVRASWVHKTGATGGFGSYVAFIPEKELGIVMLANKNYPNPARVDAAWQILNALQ
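AmpC (5.3 nM in the dispensed reagent) in 20 mM phosphate pH 7.0 with 0.01% (detergent screen) or 0.0001% Triton X-100 was preincubated with compounds for 15 min at room temperature. Nitrocefin was then added from an 800 uM solution, and hydrolysis was followed at 480 nm.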
Sm TGR block: S. mansoni TGR enzyme inhibition; purified TGR, DTNB reduction, TNB absorbance 405 nm; Potency, µM (highest dose often 114 µM), for inactives: at the top dose activity change, negative = inhibition, usual class: inhibitors; 360,000 tested, 3% active; further: on the % scale 0 is the no-effect control and ±100 the full control effect; nearly all actives have a fitted effect of over 60% in size
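TGR 20 nM + NADPH 100 uM (dispensed conc.), cpd preinc 15 min RT; start with NADPH (500 uM addition) then DTNB (15 mM addition). Kinetic TNB absorbance, 405 nm filter. Four-parameter Hill fit across titration.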
SARS PLpro yeast: inhibitors of SARS-CoV papain-like protease in yeast. S. cerevisiae expressing SARS-CoV PLpro, growth rescue. Potency, µM (top dose mostly 32.9 µM), for the others: top-dose activity, positive = growth rescue, usual class: activators. 330,000 tested, 0.19% active. AID 485353; calls by dose curve; further: 0% is about no effect; nearly all actives have a fitted effect of over 55% in size
Pf growth 48h: inhibits P. falciparum growth in the first generation, 48 h. P. falciparum luciferase growth in erythrocytes, 48 h. Potency, µM (top dose mostly 28.7 µM), inactives show top-dose activity change, negative = inhibition, actives largely listed as inhibitors. 310,000 tested, 5.9% active; further: on the % scale 0 is the no-effect control and ±100 the full control effect
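In quantitative HTS format, infected erythrocytes bearing luciferase-reporter parasites were treated for a single generation at 37 C. Luminescence after adding detection reagent served as the growth measure.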
AmpC detergent: blocks E. coli AmpC beta-lactamase in detergent assay; P00811; AmpC hydrolysis of nitrocefin, absorbance 480 nm, 0.01% Triton; Potency, µM (titrated, usually from 114 µM), without a hit: top-dose activity change, negative = inhibition, hits mostly inhibitors; 370,000 tested, 0.041% active; AID 485294;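 further: 0% = no-compound wells and -100% = no-enzyme wells; nearly all actives have a fitted effect of over 25% in size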
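AmpC (5.3 nM in the dispensed reagent) in 20 mM phosphate pH 7.0 with 0.01% (detergent screen) or 0.0001% Triton X-100 was preincubated with compounds for 15 min at room temperature. Nitrocefin was then added from an 800 uM solution, and hydrolysis was followed at 480 nm.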
* hit, by the source's call; [ ] = another dose, or the depositor's remark. Unless noted, the call rests on the fitted dose curve; in most records, active means well fitted curve in the direction sought with a large enough effect; inconclusive means small, poorly fitted or top-dose-only effect, or another doubt; inactive means no such curve, though single readings can be large; an effect the other way counts as inactive or inconclusive. Potency means the concentration at half of the fitted maximal effect.

Screening Cn1cc(C(=O)NCCc2ccccc2)c(=O)c2cc(S(=O)(=O)N3CCCCCC3)ccc21 returned Sm TGR block 31% and AmpC detergent 0%.
For CCN(CC)CCNC(=O)c1cc(-c2ccc(Br)s2)nc2ccccc12 the results were Pf growth 96h 2%, AmpC inh no detg 143%, Sm TGR block -16%, SARS PLpro yeast -4% and AmpC detergent inconclusive.
`COc1ccc(S(=O)(=O)N/N=C\c2ccc([N+](=O)[O-])o2)c(OC)c1` gave Pf growth 96h 10µM*, AmpC inh no detg 45%, Sm TGR block 1%, SARS PLpro yeast 0%, Pf growth 48h 3% and AmpC detergent 1%.
`CCOC(=O)[C@H]1[C@H]2COc3ccc(OC)cc3[C@@H]2N2C(=O)CN(Cc3ccco3)C(=O)[C@@]12C` gave Pf growth 96h inconclusive, AmpC inh no detg 40%, Sm TGR block inconclusive, SARS PLpro yeast -6%, Pf growth 48h inconclusive and AmpC detergent 1%.
`Cc1cc(C(=O)N/N=C2\CC(=O)c3ccccc32)c(C)n1-c1ccc(F)cc1` gave Pf growth 96h 2.3µM*, AmpC inh no detg -34%, Sm TGR block 35µM*, SARS PLpro yeast -1%, Pf growth 48h 4.7µM* and AmpC detergent -2%.
`COc1ccc(N2CCN(c3nc4c(c(=O)[nH]c(=O)n4C)n3Cc3cccc(C)c3)CC2)cc1` gave Pf growth 96h 48%, AmpC inh no detg -28%, Sm TGR block 0%, SARS PLpro yeast 2%, Pf growth 48h 10µM* and AmpC detergent 2%.
For O=C1NC(=O)C(=Cc2ccc(N3CCN(C(=O)c4ccccc4)CC3)c([N+](=O)[O-])c2)C(=O)N1 the results were Pf growth 96h inconclusive, AmpC inh no detg -19%, Sm TGR block 11µM*, SARS PLpro yeast 2%, Pf growth 48h 4% and AmpC detergent -6%.
`O=C(Nc1ccc(O)c(-c2nc3ccccc3o2)c1)c1ccco1` gave Sm TGR block 12% and AmpC detergent -1%.
`Cc1ccc(C(=O)Nc2ccccc2C(=O)N2CCCCC2C)cc1` (stereo unspecified) gave Pf growth 96h 12µM*, AmpC inh no detg -2%, Sm TGR block -4%, SARS PLpro yeast 1%, Pf growth 48h -16% and AmpC detergent 0%.
Cc1nc2nc(SCC(=O)C(C)(C)C)[nH]c2cc1Br was read as Pf growth 96h -23%, AmpC inh no detg -19%, Sm TGR block -9%, SARS PLpro yeast 0%, Pf growth 48h 17% and AmpC detergent -18%.
CN1CCN(C(c2ccc(Cl)cc2)c2cc(Cl)c3cccnc3c2O)CC1 (stereo unspecified) was read as Pf growth 96h inconclusive, AmpC inh no detg -2%, Sm TGR block 0.35µM*, SARS PLpro yeast -23%, Pf growth 48h inconclusive and AmpC detergent -6%.
For CCOc1ccc(NC(=O)CN2CCCC2c2cccs2)cc1S(=O)(=O)N1CCCC1 (stereo unspecified) the results were Pf growth 96h 15µM*, AmpC inh no detg -3%, Sm TGR block -17%, SARS PLpro yeast -2%, Pf growth 48h 12µM* and AmpC detergent 5%.
`CCOC(=O)c1cc(S(=O)(=O)Nc2ccc(OC)c(Cl)c2)[nH]n1` gave Sm TGR block 1% and AmpC detergent 18%.
`S=c1nccc(-c2ccc3c(c2)CCO3)[nH]1` gave Pf growth 96h -9%, AmpC inh no detg -21%, Sm TGR block 35µM*, SARS PLpro yeast 1%, Pf growth 48h 24% and AmpC detergent 7%.
Screening O=C(CCCn1ncn2c(cc3occc32)c1=O)NCc1cccc(Cl)c1 returned Pf growth 96h inconclusive, AmpC inh no detg 5%, Sm TGR block -7%, SARS PLpro yeast 1%, Pf growth 48h inconclusive and AmpC detergent 4%.
CN(C)c1oc(-c2ccccc2Cl)nc1C#N was read as AmpC inh no detg -8%, Sm TGR block -2%, SARS PLpro yeast -3%, Pf growth 48h 12% and AmpC detergent 0%.
